Experimental data taken from PubChem BioAssay (Tox21).
A number with no mark means an inactive call. Records with an inconclusive call do not appear. Where a call stands in place of a potency, no number is given. The source made the active and inactive calls. Unless noted, calls come from the whole dose curve; as a rule, active = well fitted curve in the direction sought with a large enough effect in the repeat runs; inconclusive = weak or mixed curves; inactive = no such curve, though single readings can be large; an effect the other way counts as inactive or inconclusive.

Key:
[1] = qHTS assay to identify small molecule antagonists of the glucocorticoid receptor (GR) signaling pathway - cell viability counter screen (AID 720693); note: nearly all actives have a fitted effect of over 55% in size
[2] = qHTS assay for identifying genotoxic compounds that show differential cytotoxicity against isogenic chicken DT40 cell lines with known DNA damage response pathways - wild type cell line (AID 743012); note: nearly all actives have a fitted effect of over 60% in size; note: potency is the fitted concentration of half-maximal effect
Outline: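 Cells (DT40 wild type, 300/well) are treated with DMSO-dissolved compounds after a ~0.5 h pre-incubation and kept 40 h at 37 C/5% CO2. Viability is then measured by CellTiter-Glo luminescence following 30 min at room temperature.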

[3] = qHTS assay for identifying genotoxic compounds that show differential cytotoxicity against isogenic chicken DT40 cell lines with known DNA damage response pathways - Rev3 mutant cell line (AID 743014); note: nearly all actives have a fitted effect of over 55% in size; note: potency is the fitted concentration of half-maximal effect
[4] = qHTS assay for identifying genotoxic compounds that show differential cytotoxicity against isogenic chicken DT40 cell lines with known DNA damage response pathways - Rad54/Ku70 mutant cell line (AID 743015); note: nearly all actives have a fitted effect of over 60% in size; note: potency is the fitted concentration of half-maximal effect
[5] = qHTS assay to identify small molecule antagonists of the androgen receptor (AR) signaling pathway - cell viability counter screen (AID 743033; note: nearly all actives have a fitted effect of over 45% in size)
[6] = qHTS assay to identify small molecule antagonists of the androgen receptor (AR) signaling pathway using the MDA cell line - cell viability counter screen (AID 743041; note: nearly all actives have a fitted effect of over 45% in size; note: potency is the fitted concentration of half-maximal effect)
Outline: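 Same-well cytotoxicity was assessed by CellTiter-Fluor in MDA-kb2 AR-luc cells after 16 h of compound treatment under R1881 agonism.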

[7] = qHTS assay to identify small molecule antagonists of the thyroid receptor (TR) signaling pathway - cell viability counter screen (AID 743064); note: nearly all actives have a fitted effect of over 50% in size
Outline: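 In rat pituitary GH3.TRE-Luc reporter cells co-exposed to compound and 1 nM T3 for 23.5 h, cytotoxicity was assessed with CellTiter-Fluor in the same wells, read by fluorescence.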

[8] = qHTS assay to identify small molecule antagonists of the thyroid receptor (TR) signaling pathway (AID 743065); note: series mostly up to about 70 µM; nearly all actives have a fitted effect of over 55% in size
Outline: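 GH3.TRE-Luc rat pituitary cells (two TREs driving luciferase) were dosed with compound, then stimulated with 1 nM T3 (final) for 23.5 h at 37 C. ONE-Glo luminescence was the read-out, with CellTiter-Fluor fluorescence as the cytotoxicity counter-screen.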

[9] = tested on: thyroid hormone receptor (rat, GH3 cells); test: qHTS assay to identify small molecule agonists of the thyroid receptor (TR) signaling pathway (AID 743066; calls by dose curve)
[10] = target: Estrogen receptor (Homo sapiens) (UniProt P03372); test: qHTS assay to identify small molecule antagonists of the estrogen receptor alpha (ER-alpha) signaling pathway (AID 743069; active = well fitted curve in the direction sought with a large enough effect in the signal ratio in the repeat runs, not every such curve was filed as active; the % refers to the signal ratio)
Outline: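 Reporter cells (ER-alpha-bla, HEK293 background) are conditioned overnight in stripped-serum medium (2% charcoal-stripped FBS). Compound and 17beta-estradiol exposure runs 18 hr at 37C, 5% CO2.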

[11] = target: Estrogen receptor (Homo sapiens) (UniProt P03372); test: qHTS assay to identify small molecule agonists of the estrogen receptor alpha (ER-alpha) signaling pathway (AID 743075; calls by dose curve;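 note: HEK293 GripTite cells with ER-alpha and UAS-driven beta-lactamase reporter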)
[12] = target: Estrogen receptor (Homo sapiens) (UniProt P03372); test: qHTS assay to identify small molecule agonists of the estrogen receptor alpha (ER-alpha) signaling pathway using the BG1 cell line (AID 743079); note: nearly all actives have a fitted effect of over 20% in size
[13] = qHTS assay to identify small molecule antagonists of the estrogen receptor alpha (ER-alpha) signaling pathway using the BG1 cell line (AID 743080; calls by dose curve;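 note: BG1 cells stimulated with 17beta-estradiol alongside compound; series mostly up to about 70 µM; nearly all actives have a fitted effect of over 25% in size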)
Outline: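 BG1-Luc-4E2 cells (endogenous full-length ER-alpha, 4xERE luciferase) hormone-starved 5 days in charcoal-stripped FBS, plated 4,000/well for 24 h, then compound plus 17beta-estradiol for 21.5 h at 37 C; ONE-Glo luminescence read.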

[14] = qHTS assay to identify small molecule antagonists of the estrogen receptor alpha (ER-alpha) signaling pathway using the BG1 cell line - cell viability counter screen (AID 743081);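 note: compound given together with 17beta-estradiol as the ER stimulus; series mostly up to about 70 µM; nearly all actives have a fitted effect of over 45% in size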
Aromatase (Homo sapiens) = Aromatase (Homo sapiens) (UniProt P11511); test: qHTS assay to identify aromatase inhibitors (AID 743083); note: series mostly up to about 70 µM; nearly all actives have a fitted effect of over 55% in size
[15] = qHTS assay to identify small molecule antagonists of the estrogen receptor alpha (ER-alpha) signaling pathway - cell viability counter screen (AID 743074; calls by dose curve;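 note: HEK293 cells carrying ER-alpha-UAS-bla reporter stimulated with 17beta-estradiol; nearly all actives have a fitted effect of over 45% in size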)
[16] = target: Androgen receptor (Homo sapiens) (UniProt P10275); test: qHTS assay to identify small molecule antagonists of the androgen receptor (AR) signaling pathway (AID 743035; active = well fitted inhibition curve with a large enough effect in the signal ratio in the repeat runs, not every such curve was filed as active; the % refers to the signal ratio)
Outline: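 Antagonism is scored as loss of R1881-driven beta-lactamase reporter expression in HEK293 cells carrying the reporter under a UAS element, after 16 h co-treatment at 37C and a 2 h room-temperature FRET substrate read.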

[17] = target: Androgen receptor (Homo sapiens) (UniProt P10275); test: qHTS assay to identify small molecule agonists of the androgen receptor (AR) signaling pathway using the MDA cell line (AID 743040; note: nearly all actives have a fitted effect of over 20% in size)
Outline: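 Human breast carcinoma MDA-kb2 reporter cells (MMTV-luc, AR/GR elements) were treated for 16 h at 37C in 0% CO2 following a 5 h settling period. Signal was quantified by ONE-Glo luminescence.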

[18] = target: Androgen receptor (Homo sapiens) (UniProt P10275); test: qHTS assay to identify small molecule antagonists of the androgen receptor (AR) signaling pathway using the MDA cell line (AID 743042; note: nearly all actives have a fitted effect of over 55% in size)
Outline: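 MDA-kb2 breast carcinoma cells carrying MMTV-luciferase (AR/GR responsive) were co-treated with compounds and the agonist R1881 for 16 h at 37C. Inhibition read as ONE-Glo luminescence; CellTiter-Fluor fluorescence measured in parallel for cytotoxicity.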

Aromatase (Homo sapiens), sequence (P11511 whole entry, looked up): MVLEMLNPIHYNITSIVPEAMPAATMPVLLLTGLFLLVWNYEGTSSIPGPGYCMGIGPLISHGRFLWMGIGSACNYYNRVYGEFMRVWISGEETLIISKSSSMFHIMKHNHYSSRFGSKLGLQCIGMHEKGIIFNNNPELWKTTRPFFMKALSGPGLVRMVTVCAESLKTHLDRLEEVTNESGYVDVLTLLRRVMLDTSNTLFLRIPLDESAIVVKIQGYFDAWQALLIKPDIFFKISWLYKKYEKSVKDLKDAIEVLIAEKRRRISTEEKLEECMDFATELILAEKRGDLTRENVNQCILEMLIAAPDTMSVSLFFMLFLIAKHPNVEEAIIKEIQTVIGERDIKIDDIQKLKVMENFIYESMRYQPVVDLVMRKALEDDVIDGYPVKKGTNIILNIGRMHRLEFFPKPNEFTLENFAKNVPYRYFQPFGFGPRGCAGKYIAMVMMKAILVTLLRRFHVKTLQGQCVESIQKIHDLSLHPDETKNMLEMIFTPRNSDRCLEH
Androgen receptor (Homo sapiens), sequence (P10275 whole entry, looked up): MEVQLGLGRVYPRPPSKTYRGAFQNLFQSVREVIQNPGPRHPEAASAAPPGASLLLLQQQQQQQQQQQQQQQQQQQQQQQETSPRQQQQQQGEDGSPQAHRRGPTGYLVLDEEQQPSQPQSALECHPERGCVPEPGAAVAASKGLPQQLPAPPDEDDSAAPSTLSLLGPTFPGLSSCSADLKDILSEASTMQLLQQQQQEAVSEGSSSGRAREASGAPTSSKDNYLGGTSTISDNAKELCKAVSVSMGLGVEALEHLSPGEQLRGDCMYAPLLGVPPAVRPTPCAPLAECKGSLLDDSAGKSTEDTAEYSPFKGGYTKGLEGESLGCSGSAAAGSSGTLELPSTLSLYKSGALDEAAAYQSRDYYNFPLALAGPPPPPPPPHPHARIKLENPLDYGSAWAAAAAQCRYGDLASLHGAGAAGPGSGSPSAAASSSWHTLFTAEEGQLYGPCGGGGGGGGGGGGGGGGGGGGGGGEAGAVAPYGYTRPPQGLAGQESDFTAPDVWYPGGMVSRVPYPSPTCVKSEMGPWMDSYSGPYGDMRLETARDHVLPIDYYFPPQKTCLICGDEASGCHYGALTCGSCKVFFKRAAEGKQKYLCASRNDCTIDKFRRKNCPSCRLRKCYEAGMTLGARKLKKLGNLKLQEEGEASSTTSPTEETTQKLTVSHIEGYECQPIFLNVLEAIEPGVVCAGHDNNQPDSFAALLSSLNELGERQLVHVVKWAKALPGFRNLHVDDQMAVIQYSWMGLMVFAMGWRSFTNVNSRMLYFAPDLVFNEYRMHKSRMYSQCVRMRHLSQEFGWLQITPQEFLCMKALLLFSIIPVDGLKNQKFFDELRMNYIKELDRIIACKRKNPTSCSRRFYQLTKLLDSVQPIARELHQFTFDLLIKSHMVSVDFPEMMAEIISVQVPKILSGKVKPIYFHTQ
Estrogen receptor (Homo sapiens), sequence (P03372 whole entry, looked up): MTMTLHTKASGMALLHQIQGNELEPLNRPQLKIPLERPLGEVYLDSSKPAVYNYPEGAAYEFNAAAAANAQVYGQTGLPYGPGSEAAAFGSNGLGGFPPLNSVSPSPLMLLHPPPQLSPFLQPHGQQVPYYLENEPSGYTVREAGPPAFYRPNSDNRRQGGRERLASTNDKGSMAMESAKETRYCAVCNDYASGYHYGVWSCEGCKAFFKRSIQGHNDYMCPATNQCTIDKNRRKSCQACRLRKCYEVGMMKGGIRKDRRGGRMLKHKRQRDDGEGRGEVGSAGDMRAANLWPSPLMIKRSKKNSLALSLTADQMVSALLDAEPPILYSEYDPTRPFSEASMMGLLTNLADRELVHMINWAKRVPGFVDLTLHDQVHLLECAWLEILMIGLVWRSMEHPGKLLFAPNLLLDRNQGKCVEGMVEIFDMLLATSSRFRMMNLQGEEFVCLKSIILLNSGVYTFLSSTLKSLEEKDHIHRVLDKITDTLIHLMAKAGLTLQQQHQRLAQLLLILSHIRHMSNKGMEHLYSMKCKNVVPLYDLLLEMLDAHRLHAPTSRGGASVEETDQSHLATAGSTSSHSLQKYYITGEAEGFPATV

SMILES | outcome [1] | Potency [2] | Potency [3] | Potency [4] | Potency [5] | Potency [6] | Potency [7] | Potency [8] | outcome [9] | outcome [10] | outcome [11] | Potency [12] | Potency [13] | outcome [14] | Potency (Aromatase (Homo sapiens)) | outcome [15] | Potency [16] | outcome [17] | Potency [18]
c1ccc2nccnc2c1 | inactive | inactive | inactive | 63.1 µM (active) | inactive | inactive | inactive | inactive | inactive | inactive | inactive | inactive | inactive | inactive | inactive | – | – | – | –
C=Cc1ccccn1 | inactive | inactive | inactive | inactive | inactive | inactive | inactive | inactive | inactive | – | – | – | – | inactive | inactive | – | – | – | –
ClCCCl | inactive | inactive | inactive | – | inactive | inactive | – | inactive | inactive | inactive | inactive | inactive | inactive | inactive | inactive | inactive | – | – | –
Cc1cc(NC(=O)C2=C(O)c3ccccc3S(=O)(=O)N2C)no1 | inactive | inactive | inactive | inactive | inactive | inactive | inactive | inactive | inactive | – | – | – | – | inactive | inactive | – | – | – | –
CC(=O)CCCCn1c(=O)c2c(ncn2C)n(C)c1=O | inactive | inactive | inactive | inactive | – | inactive | inactive | inactive | inactive | inactive | inactive | inactive | inactive | inactive | inactive | inactive | – | – | –
Brc1ccc(-c2ccccc2)cc1 | inactive | inactive | inactive | inactive | inactive | inactive | inactive | inactive | inactive | – | – | – | – | inactive | – | – | – | – | –
COC(=O)c1ccccc1C(=O)c1ccc(OCCN2CCCCC2)cc1 | inactive | 1.88 µM (active) | 1.06 µM (active) | 2.11 µM (active) | inactive | inactive | – | – | inactive | inactive | inactive | inactive | inactive | inactive | inactive | inactive | – | – | –
CCCCCCCCCCCCCC | inactive | inactive | inactive | inactive | – | inactive | – | – | – | – | – | – | – | inactive | inactive | inactive | – | – | –
COc1cc2c(cc1OC)[C@@H]1CC(=O)[C@@H](CC(C)C)CN1CC2 | inactive | 23.7 µM (active) | 21.1 µM (active) | 29.8 µM (active) | inactive | inactive | – | inactive | inactive | inactive | inactive | inactive | inactive | inactive | – | – | – | – | –
N[C@@H](CCC(=O)N[C@@H](CS)C(=O)NCC(=O)O)C(=O)O | inactive | inactive | inactive | inactive | inactive | inactive | – | – | – | – | – | – | – | inactive | inactive | inactive | – | – | –
CC(C)CCCCOC(=O)c1ccccc1C(=O)OCCCCC(C)C | inactive | inactive | inactive | inactive | inactive | inactive | – | inactive | inactive | – | – | – | – | inactive | inactive | inactive | – | – | –
COCCOC(=O)C1=C(C)NC(C)=C(C(=O)OC(C)C)C1c1cccc([N+](=O)[O-])c1 (centres undefined) | inactive | 26.6 µM (active) | 26.6 µM (active) | 23.7 µM (active) | inactive | inactive | inactive | – | inactive | – | inactive | inactive | inactive | inactive | inactive | inactive | – | – | –
O=C(O)Cc1ccc(Cl)cc1Cl | inactive | 61.1 µM (active) | 27.3 µM (active) | – | inactive | inactive | inactive | inactive | inactive | inactive | inactive | inactive | inactive | inactive | inactive | inactive | inactive | inactive | inactive
CCCCNc1ccc(C(=O)OCCN(C)C)cc1 | inactive | 5.07 µM (active) | 2.85 µM (active) | 5.07 µM (active) | inactive | inactive | inactive | – | inactive | – | – | – | – | inactive | inactive | inactive | – | – | –
CC(=O)Nc1ccc(S(=O)(=O)Nc2ccc([N+](=O)[O-])cc2)cc1 | inactive | inactive | inactive | inactive | – | inactive | – | inactive | inactive | inactive | inactive | inactive | inactive | – | inactive | inactive | – | – | –
CCCCCCOC(=O)CC | inactive | inactive | inactive | inactive | inactive | inactive | – | inactive | inactive | inactive | inactive | inactive | inactive | inactive | inactive | inactive | – | – | –
Nc1ccc([N+](=O)[O-])c(N)c1 | inactive | inactive | inactive | inactive | inactive | 59.6 µM (active) | – | inactive | inactive | inactive | inactive | – | inactive | – | inactive | – | – | – | –
